# Screens (PubChem)
# This is a sample that favours compounds with a hit; in the whole collection about 19% have one here.
# HT1080 IDH1KD tx: qHTS for induction of synthetic lethality in tumor cells producing 2HG: qHTS for the HT-1080-IDH1KD cell line | Potency, µM (titrated, usually from 46.1 µM), inactives show top-dose activity, negative = toxicity, hits mostly cytotoxic | actives 2% (n = 360,000) | AID 686971, 2013 | HT-1080 IDH1 knockdown viability, ATP luminescence, 48 h;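 also: potency is read from the fitted curve at half-maximal effect; 0% = DMSO wells and -100% = cell-free medium wells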
#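 CellTiter-Glo luminescence after 48 h compound exposure at 37 degrees C of IDH1-knockdown HT-1080 cells in 5% FBS RPMI. %Activity scaled between DMSO wells and cell-free media wells, with curves fitted and assigned curve classes.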
# DT40 TDP1 no CPT: qHTS for Inhibitors of human tyrosyl-DNA phosphodiesterase 1 (TDP1): qHTS in cells in absence of CPT | DT40 Tdp1-/- hTDP1 cells, no CPT, ATP luminescence, 48 h | Potency, µM (top dose mostly 46.2 µM), inactives show top-dose activity change, negative = growth inhibition, hits mostly inhibitors | actives 15% (n = 420,000); also: potency is read from the fitted curve at half-maximal effect; nearly all actives have a fitted effect of over 55% in size
#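 Cells were dispensed at 400 per well, compounds added by pin tool, plates incubated ≥48 hr at 37 °C, then CellTiter-Glo added for 30 min at room temperature before luminescence reading. Line: DT40 Tdp1-/- complemented with hTDP1; camptothecin omitted.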
# DT40 TDP1 CPT: qHTS for Inhibitors of human tyrosyl-DNA phosphodiesterase 1 (TDP1): qHTS in cells in presence of CPT; chicken DT40 Tdp1-/-;hTDP1 cells + 20 nM CPT, ATP luminescence, 48 h; Potency, µM (highest dose often 46.2 µM), for the others: at the highest dose activity change, negative = growth inhibition, hits mostly inhibitors; actives 12% (n = 420,000); AID 686979, 2013; also: potency is read from the fitted curve at half-maximal effect; nearly all actives have a fitted effect of over 55% in size
#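 Cell growth measured by CellTiter-Glo luminescence after a minimum 48 h, 37 C compound exposure with 20 nM CPT in Tdp1-knockout DT40 cells stably expressing hTDP1, seeded 400/well; qHTS titration format.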
# HT1080NT lethal: qHTS for induction of synthetic lethality in tumor cells producing 2HG: qHTS for the HT-1080-NT fibrosarcoma cell line | HT-1080-NT fibrosarcoma viability, CellTiter-Glo ATP luminescence, 48 h | Potency, µM (titrated, usually from 46.1 µM), inactives show top-dose activity, negative = less viability, actives largely listed as cytotoxic | actives 1.6% (n = 360,000);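 also: NT is the 2HG producing partner of a matched IDH1 knockdown line; potency is read from the fitted curve at half-maximal effect; 0% = DMSO-treated cells and -100% = media-only wells without cells; nearly all actives have a fitted effect of over 55% in size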
#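 Viability by CellTiter-Glo luminescence after 48 h compound exposure at 37C of HT-1080-NT cells (750/well, RPMI, 5% FBS). % activity scaled between DMSO wells and medium-only wells, then curve-fitted and categorized by curve class.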
# IL1B secr inh: qHTS for Inhibitors of Inflammasome Signaling: IL-1-beta AlphaLISA Primary Screen; THP-1 LPS/ATP IL-1B secretion, AlphaLISA, 16 h; hits give low values; activity change, % at 57.5 µM; actives 4.7% (n = 360,000); in the data active = activity change below about -50%; inconclusive = mostly about -30% to -49%
#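 THP-1 cells pretreated 1 hr with compounds (up to 57.5 uM final), then stimulated with LPS (250 ng/mL final) plus ATP (1.25 mM final); secreted IL-1B measured by AlphaLISA after 16 hr, decreased signal indicating inhibition.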
# An asterisk follows results filed as active; ? = inconclusive; · = not tested or not shown; ! = a repeat was not active; [ ] = another dose, or the depositor's remark. Unless noted, calls follow the shape of the dose curve; as a rule, active = well fitted curve in the direction sought with a large enough effect; inconclusive = small, poorly fitted or top-dose-only effect, or another doubt; inactive = no such curve, though single readings can be large; an effect the other way counts as inactive or inconclusive. Unless noted, % is scaled to controls: 0 for no effect and ±100 for the full control effect.
SMILES,HT1080 IDH1KD tx,DT40 TDP1 no CPT,DT40 TDP1 CPT,HT1080NT lethal,IL1B secr inh
CC(=O)OC1CCC2(C)C(=CC(=O)C3C2CCC2(C)C(OC(C)=O)CCC32)C1 (stereo not drawn),8%,?,?,10%,13
O=C(COc1ccc(Cl)cc1)N1CCN(Cc2ccc([N+](=O)[O-])cc2)CC1,-13%,23µM*,?,-6%,-23
O=c1[nH]c(O)c(/C=C2/C=CC(c3cc(Cl)ccc3Cl)=N2)c(=O)[nH]1,-8%,6.5µM*,5.8µM*,0%,20
C[C@H](CO)N1C[C@H](C)[C@@H](CN(C)Cc2ccc(-c3ccccc3)cc2)Oc2c(NC(=O)c3ccncc3)cccc2C1=O,-22%,23µM*,16µM*,?,-22
C(=NC1CCCCC1)c1c[nH]c2ccccc12,10%,3%,0%,4%,16
COCC(=O)N(c1c(C)cccc1C)C(C)C(=O)OC (stereo not drawn),·,?,3%,·,·
COC(=O)C1C(O)CC2CCC1N2C (stereo not drawn),-5%,-5%,7%,?,6
O=S(=O)(c1ccc(Cl)cc1)N1CN2CCN(C2)C1,13%,?,23µM*,23%,-18
CCCCCN1C(=O)c2ccccc2[C@@]2(C(=O)OCC)Cc3cc(Cl)ccc3[C@@H]12,?,?,?,?,-50*
CCOc1ccc2nc(N3CCC(C(=O)Nc4ccc(Br)cc4F)CC3)sc2c1,·,13µM*,12µM*,·,·
O=C(NC(O)C(Cl)(Cl)Cl)NC(O)C(Cl)(Cl)Cl (stereo not drawn),·,-17%,7%,·,·
CC1CN(c2ccc([N+](=O)[O-])c3cccnc23)CC(C)N1 (stereo not drawn),-26%,23µM*,-21%,-28%,-5
O[N+]1=CC=CCC1=S.On1ccccc1=S.[Zn],·,0.15µM*,0.033µM*,·,·
O=C(O)c1ccc([N+](=O)[O-])c([N+](=O)[O-])c1,1%,-16%,-10%,5%,-2
O=C1c2ccccc2C(=O)N1SC1CCCCC1,-2%,3.7µM*,3.7µM*,-15%,73
COC(=O)C1=C(c2ccccc2)C[C@@H]2CC[C@H]1N2C(=O)N1CCC(C)CC1,-7%,15µM*,?,3%,-7
Cc1cc(C=C2C(=O)NC(=S)NC2=O)c(C)n1C1CCCC1,?,?,15µM*,-22%,-53*
S=C(NCCc1ccccc1)NCCc1cnc[nH]1,-2%,-2%,-25%,-20%,42
O=C1NCN(c2ccccc2)C12CCN(C(c1ccnc3ccccc13)c1nnnn1-c1ccc3c(c1)OCCO3)CC2 (stereo not drawn),?,16µM*,?,?,-24
CCOC(=O)[C@]12Cc3cc4c(cc3[C@H]1N(Cc1ccccc1)C(=O)c1ccccc12)OCO4,-14%,15µM*,?,-5%,-22
CCCCCn1c(=O)c(C(=O)NCc2ccc(Cl)cc2)c(O)c2ccccc21,0%,?,?,3%,22
O=C(O)CCC(=O)NCCC1=c2ccccc2=N/C1=C\c1c(O)n(Cc2ccc(F)cc2)c(=S)[nH]c1=O,0%,0%,49%,-3%,-4
Cn1c(=O)c2c(nc(-c3ccc(N(CCCl)CCCl)cc3)n2C)n(C)c1=O,-15%,26µM*,15µM*,-11%,?
COC(=O)C1=C(c2cccc(C#N)c2)C[C@@H]2CC[C@H]1N2C(=O)NC(C)C,7%,-4%,5%,6%,-2
COC(=O)C1=C(c2cccc(OC)c2OC)C[C@@H]2CC[C@H]1N2C(=O)N1CCC(C)CC1,12%,13µM*,?,0%,33
SMILES,HT1080 IDH1KD tx,DT40 TDP1 no CPT,DT40 TDP1 CPT,HT1080NT lethal,IL1B secr inh
COC1C(O)C(C)OC(OC2C(Oc3cccc4c(O)c5c(=O)oc6ccc(C)c7c(=O)oc(c34)c5c67)OC(C)C(O)C2O)C1O (stereo not drawn),?,0.82µM*,0.82µM*,?,-100*
COc1cc2c(cc1OC)C(c1c(O)n(CCc3ccccc3)c(=S)[nH]c1=O)NCC2 (stereo not drawn),9%,4%,45%,-2%,-24
CC(C)N1CCN(Cc2c[nH]c3ccccc23)CC1CCO (stereo not drawn),-9%,-12%,?,-4%,14
CN(C)c1ccc(C=C2C(=O)NC(=O)NC2=O)cc1,6%,-6%,-16%,17%,-5
C=C(C=O)C[C@@H]1C[C@H](O)C2OC3C[C@]4(C)OC5/C=C\CC6OC7C(CC=CCC6OC5CCCC4OC3CC2O1)OC1CC2OC3CC(=O)OC3C[C@@H](C)C[C@@]2(C)OC1C[C@@H]7C (stereo partly drawn),·,0.58µM*,0.65µM*,8.2µM*,-102*
CSCCC(c1nnnn1-c1c(C)cccc1C)N1CCC2(CC1)C(=O)NCN2c1ccccc1 (stereo not drawn),?,?,23µM*,?,?
CCOC(=O)[C@]12Cc3cc(N(C)C)ccc3[C@H]1N(Cc1ccccc1)C(=O)c1ccccc12,-4%,6.5µM*,13µM*,-8%,-8
CCCCn1nnnc1C(c1ccccc1)N1CCC2(CC1)C(=O)NCN2c1ccccc1 (stereo not drawn),-29%,?,?,?,-11
Nc1c(Cl)cc([N+](=O)[O-])cc1Cl,·,3%,16%,·,-27
COc1ccc(OC)c(N=Cc2c(O)[nH]c(=O)[nH]c2=O)c1,-6%,3%,3%,2%,17
O=C(c1c[nH]c(C(=O)C(Cl)(Cl)Cl)c1)c1ccccc1Cl,16%,?,?,19%,-17
CCCCn1c(=O)c(C(=O)NCc2ccccc2)c(O)c2ccccc21,0%,16µM*,?,-1%,26
O=C1NC(=S)NC(=O)C1Cc1ccccc1O,4%,8%,9%,-3%,-14
CC(=O)Oc1ccc2c3c1O[C@H]1[C@@H](OC(C)=O)C=C[C@H]4[C@@H](C2)N(C)CC[C@@]341,·,?,-28%[92.5 µM],·,·
CCN1C[C@]2(COC(=O)c3ccccc3N)CC[C@H](OC)C34[C@@H]5C[C@H]6[C@H](OC)[C@@H]5[C@](O)(C[C@@H]6OC)[C@@](O)([C@H]13)[C@@H](OC)[C@@H]42,-5%,4%,3%,10%,-10
CCCCn1c(O)c(/C(CC)=N/N2CCCCC2c2cccnc2)c(=O)[nH]c1=S (stereo not drawn),?,?,?,?,-64*
